Test systems include DU-145 prostate; K-562 leukemia; MALME-3M melanoma; MDA-MB-231 breast; RXF 393 renal; SF-268 CNS; SF-295 CNS; SF-539 CNS; UACC-257 melanoma; M14 melanoma; HCT-15 colon; HT29 colon; SNB-75 CNS; SNB-19 CNS; U251 CNS; PC-3 prostate; SK-MEL-5 melanoma; UACC-62 melanoma; SK-MEL-28 melanoma; LOX IMVI melanoma.
Holding throughout (experiment): NCI-60 one-dose screen, 48 h (100 = growth as untreated, 0 = no growth, -100 = all killed)
Holding throughout (conditions): 10 µM unless noted

Compounds without any hit were thinned out: in the full panel of roughly 83,000, 20% have a hit.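 For each line, cells grew in 96-well plates with the test compound present at a single concentration for 48 hours.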 Unmarked numbers belong to inactive results. The source made the active and inactive calls. Rule for the calls: active = growth percent below 10; inactive = the rest.

These results are taken from PubChem BioAssay (NCI).

As for `Cc1ccc(-c2cc(-c3ccc(C)cc3)nc(N3CCN(CCNc4ccnc5cc(Cl)ccc45)CC3)n2)cc1`, the growth in the experiment with DU-145 prostate is 21.5%; in the experiment on K-562 leukemia, 27.7%; with MALME-3M melanoma, -45.9% (active); in the experiment on MDA-MB-231 breast, 18.6%; in the experiment on RXF 393 renal it was -14.5% (active); in the experiment with SF-268 CNS, 28.2%. Further, the growth in the experiment with SF-295 CNS was 94.9%; in the experiment with SF-539 CNS it was 7.85% (active); in the experiment on UACC-257 melanoma, 40.8%; in the experiment on M14 melanoma, -2.46% (active); with HCT-15 colon, 42.1%; with HT29 colon it was 11.9%. Further, the growth with SNB-75 CNS is -21.1% (active); in the experiment with SNB-19 CNS, 38.7%; in the experiment with U251 CNS, 35.7%; in the experiment on PC-3 prostate, 44.6%; in the experiment with SK-MEL-5 melanoma it was 38.5%; with UACC-62 melanoma, 12.2%. In addition, in the experiment on SK-MEL-28 melanoma, the growth was 14.6%.

With `N=C(N)c1ccc(-c2ccc(-c3ccc(-c4cccs4)s3)s2)cc1F`, the growth with DU-145 prostate was 107%; with K-562 leukemia it was 15.9%; in the experiment with MALME-3M melanoma, 102%; with MDA-MB-231 breast, 91.2%; in the experiment on RXF 393 renal, 90.3%; in the experiment on SF-268 CNS, 98.8%. Also, the growth was 97.5% with SF-295 CNS; 94.7% in the experiment with SF-539 CNS; 102% in the experiment on UACC-257 melanoma; 99.4% with M14 melanoma; 84.5% with HCT-15 colon; 72.6% in the experiment on HT29 colon. Also, the growth with SNB-75 CNS was 84.8%; in the experiment with SNB-19 CNS, 91.6%; with U251 CNS it was 101%; in the experiment on PC-3 prostate, 92.6%; in the experiment on SK-MEL-5 melanoma, 96.7%; with UACC-62 melanoma it was 97.2%. Besides, the growth in the experiment with SK-MEL-28 melanoma was 101%.

`CC(C)=CCC[C@](C)(O)[C@H]1CC[C@]2(C)[C@@H]1CC[C@@H]1[C@@]3(C)CC/C(=N/O)C(C)(C)[C@@H]3CC[C@]12C`: the growth in the experiment with DU-145 prostate was -15.4% [100 µM] (active); in the experiment on K-562 leukemia, 10.9% [100 µM]; with MALME-3M melanoma it was -69.7% [100 µM] (active); in the experiment on MDA-MB-231 breast it was -34.2% [100 µM] (active); in the experiment on RXF 393 renal, -32.5% [100 µM] (active); in the experiment on SF-268 CNS, 11.5% [100 µM]. Moreover, the growth in the experiment with SF-295 CNS was -66.5% [100 µM] (active); with SF-539 CNS, -53.9% [100 µM] (active); in the experiment with UACC-257 melanoma, 19.8% [100 µM]; in the experiment with M14 melanoma, -13.6% [100 µM] (active); in the experiment on HCT-15 colon it was 29.7% [100 µM]; in the experiment with HT29 colon it was -43.5% [100 µM] (active). In addition, the growth in the experiment on SNB-75 CNS is -38.8% [100 µM] (active); in the experiment on SNB-19 CNS, -28.8% [100 µM] (active); with U251 CNS it was -81.5% [100 µM] (active); in the experiment on PC-3 prostate it was -52.1% [100 µM] (active); in the experiment with SK-MEL-5 melanoma, -45.3% [100 µM] (active); in the experiment with UACC-62 melanoma, -59.2% [100 µM] (active). Besides, the growth with SK-MEL-28 melanoma was -36.1% [100 µM] (active).

In the case of `COc1ccc(C(C(=O)O)c2ccc(OC)cc2)cc1`, the growth was 105% in the experiment on DU-145 prostate; 105% with K-562 leukemia; 128% in the experiment with MALME-3M melanoma; 120% in the experiment on MDA-MB-231 breast; 128% with RXF 393 renal; 103% in the experiment on SF-268 CNS. Also, the growth with SF-295 CNS is 104%; in the experiment with SF-539 CNS, 105%; in the experiment with UACC-257 melanoma it was 110%; with M14 melanoma it was 114%; with HCT-15 colon it was 99.4%; in the experiment on HT29 colon, 114%. Moreover, the growth is 72.2% in the experiment on SNB-75 CNS; 113% in the experiment with SNB-19 CNS; 113% in the experiment on U251 CNS; 101% in the experiment on PC-3 prostate; 110% with SK-MEL-5 melanoma; 116% in the experiment on UACC-62 melanoma. The growth with SK-MEL-28 melanoma is 107%.

With `CCCC(NC(=O)OCc1ccccc1)C(=O)O` (stereo not drawn), the growth in the experiment with DU-145 prostate was 107%; with K-562 leukemia, 107%; in the experiment with MALME-3M melanoma, 88.8%; in the experiment with MDA-MB-231 breast, 75.9%; with RXF 393 renal, 90.5%; in the experiment with SF-268 CNS, 104%. For the same compound, the growth is 92.3% in the experiment on SF-295 CNS; 95.9% in the experiment on SF-539 CNS; 36.1% in the experiment on UACC-257 melanoma; 93.1% with M14 melanoma; 103% with HCT-15 colon; 104% with HT29 colon. For the same compound, the growth with SNB-75 CNS was 84%; in the experiment with SNB-19 CNS, 99.4%; with U251 CNS it was 104%; in the experiment on PC-3 prostate, 93.8%; with SK-MEL-5 melanoma, 90.1%; with UACC-62 melanoma it was 89.6%. Besides, the figures for the growth with LOX IMVI melanoma and in the experiment with SK-MEL-28 melanoma were 99.5% and 92.8%, respectively.

As for `COc1ccc(NC(=S)NNc2ccc(-c3ccc(OC)c(OC)c3)nn2)cc1`, the growth was 107% in the experiment on DU-145 prostate; 104% in the experiment with K-562 leukemia; 112% in the experiment on MALME-3M melanoma; 96.1% in the experiment with MDA-MB-231 breast; 120% in the experiment on RXF 393 renal; 92.9% in the experiment on SF-268 CNS. The growth was 101% in the experiment on SF-295 CNS; 97.6% in the experiment with SF-539 CNS; 103% with UACC-257 melanoma; 99.2% with M14 melanoma; 107% in the experiment on HCT-15 colon; 109% in the experiment on HT29 colon. In addition, the growth was 74.4% in the experiment with SNB-75 CNS; 97.1% in the experiment with SNB-19 CNS; 76.6% in the experiment with U251 CNS; 104% in the experiment with PC-3 prostate; 101% in the experiment with SK-MEL-5 melanoma; 102% in the experiment on UACC-62 melanoma. Further, the growth in the experiment with SK-MEL-28 melanoma is 113%.

As to `O=[N+]([O-])c1cccc(N=NNc2cccc([N+](=O)[O-])c2)c1`, the growth with DU-145 prostate was 86.2%; in the experiment with K-562 leukemia it was 103%; with MALME-3M melanoma, 102%; in the experiment with MDA-MB-231 breast it was 78.8%; in the experiment with RXF 393 renal, 90.2%; in the experiment on SF-268 CNS, 93.5%. In addition, the growth in the experiment with SF-295 CNS was 95.6%; in the experiment on SF-539 CNS, 97.6%; in the experiment with UACC-257 melanoma, 103%; in the experiment with M14 melanoma, 102%; in the experiment on HCT-15 colon it was 85.8%; in the experiment with HT29 colon, 92.6%. Besides, the growth was 94.4% in the experiment with SNB-75 CNS; 92% with SNB-19 CNS; 82.8% in the experiment on U251 CNS; 86.4% in the experiment on PC-3 prostate; 87.3% in the experiment on SK-MEL-5 melanoma; 76.5% in the experiment with UACC-62 melanoma. Further, in the experiment with SK-MEL-28 melanoma, the growth is 99.5%.

Turning to `CCCCCn1sc(=O)n(Cc2ccc(CNC(=O)OCc3ccc4cccc(O)c4n3)cc2)c1=O`, the growth in the experiment on DU-145 prostate was -15% (active); in the experiment on K-562 leukemia, 3.39% (active); in the experiment with MALME-3M melanoma, -77.7% (active); with MDA-MB-231 breast it was -62.5% (active); with RXF 393 renal it was -76.8% (active); in the experiment on SF-268 CNS, 27.6%. Further, the growth in the experiment with SF-295 CNS was 31.1%; with SF-539 CNS, -69.6% (active); in the experiment with UACC-257 melanoma, 0.0301% (active); in the experiment on M14 melanoma, -64.7% (active); in the experiment on HCT-15 colon, -20.5% (active); with HT29 colon, -49.2% (active). The growth in the experiment with SNB-75 CNS was -4.62% (active); with SNB-19 CNS, 37%; with U251 CNS it was 20.1%; with PC-3 prostate it was 3.68% (active); with SK-MEL-5 melanoma, -44.7% (active); with UACC-62 melanoma, -64.2% (active). Also, the growth in the experiment with SK-MEL-28 melanoma is -35% (active).
